This passage reports outcome and Potency results from PubChem BioAssay (Tox21).

Results filed as inconclusive are left out. Activity calls are given as the source filed them. Unless noted, the call rests on the fitted dose curve; in most records, active means well fitted curve in the direction sought with a large enough effect in the repeat runs; inconclusive means weak or mixed curves; inactive means no such curve, though single readings can be large; an effect the other way counts as inactive or inconclusive.

A short description of assay [1]: qHTS assay to test for compound auto fluorescence at 535 nm (green) in HEK293 cells (AID 720680). In general terms: Quantitative high-throughput screening tests each substance at several concentrations.
Assay [2] in a line: qHTS assay to test for compound auto fluorescence at 460 nm (blue) in HEK293 cell free culture (AID 720681). A digest of the protocol:
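Test compounds were pinned into cell-free culture medium (DMEM with 10% FBS) and fluorescence was read directly at Ex/Em 405/460 nm. Signals were expressed as fluorescence equivalents of triamterene, with DMSO vehicle as control.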

Assay [3] is described as follows: qHTS assay to test for compound auto fluorescence at 535 nm (green) in HEK293 cell free culture (AID 720682). In short, it runs like this:
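Fluorescein serves as the green reference fluorophore; each compound's intrinsic emission at 535 nm (excitation 485 nm) is reported as an equivalent amount of that dye, measured in serum-containing DMEM without cells.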

Assay [4] is described as follows: qHTS assay to test for compound auto fluorescence at 590 nm (red) in HEK293 cell free culture (AID 720683). A digest of the protocol: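 Tox21 10K library compounds were pinned into cell-free DMEM with 10% FBS and fluorescence was read at excitation 540 nm. Activity is expressed as Rose Bengal sodium equivalency.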
Assay [5] can be described thus: qHTS assay to test for compound auto fluorescence at 590 nm (red) in HepG2 cell free culture (AID 720684). In short, it runs like this: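 Red fluorescence (540 nm excitation, 590 nm emission) was measured after compound transfer into cell-free MEM supplemented with 10% FBS. Values are equivalencies against Rose Bengal sodium.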
The nature of assay [6]: qHTS assay to test for compound auto fluorescence at 460 nm (blue) in HepG2 cell free culture (AID 720685). A digest of the protocol: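 Compound (23 nL) or DMSO pinned into cell-free MEM with 10% FBS; blue fluorescence read at 405/460 nm excitation/emission, expressed as auto-fluorescence equivalency to triamterene.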
A short description of assay [7]: qHTS assay to test for compound auto fluorescence at 535 nm (green) in HepG2 cell free culture (AID 720686). Further: potency means the concentration at half of the fitted maximal effect.
Assay [8] in a line: qHTS assay to test for compound auto fluorescence at 460 nm (blue) in HepG2 cells (AID 720687). In short, it runs like this:
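Cells (2,000/well in MEM with 10% FBS) attached overnight at 37 C, then were exposed to compound or DMSO for 1 hr at 37 C, 5% CO2. Fluorescence read at Ex/Em 405/460 nm, expressed as triamterene-equivalent signal.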

A short description of assay [9]: qHTS assay for identifying genotoxic compounds that show differential cytotoxicity against isogenic chicken DT40 cell lines with known DNA damage response pathways - wild type cell line (AID 743012). Further: nearly all actives have a fitted effect of over 60% in size. Further: potency means the concentration at half of the fitted maximal effect. In short, it runs like this: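 Using parental DT40 (300 cells/well), compounds delivered in DMSO incubate 40 h at 37 C/5% CO2. CellTiter-Glo reagent then stands 30 min at room temperature, and luminescence gives cell viability.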

The nature of assay [10]: qHTS assay for identifying genotoxic compounds that show differential cytotoxicity against isogenic chicken DT40 cell lines with known DNA damage response pathways - Rad54/Ku70 mutant cell line (AID 743015). Further: nearly all actives have a fitted effect of over 60% in size. Further: potency means the concentration at half of the fitted maximal effect.
In assay [11] the target is Androgen receptor (Homo sapiens) (UniProt P10275). Briefly: qHTS assay to identify small molecule antagonists of the androgen receptor (AR) signaling pathway (AID 743035; active means well fitted inhibition curve with a large enough effect in the signal ratio in the repeat runs, not every such curve was filed as active; the % refers to the signal ratio). In short, it runs like this:
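Using qHTS, AR-UAS-bla GripTite HEK293 cells received compound, then R1881, and were cultured 16 h at 37C/5% CO2 before a 2 h room-temperature LiveBLAzer B/G FRET substrate step and fluorescence measurement.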

For assay [12] the target is unchanged. Briefly: qHTS assay to identify small molecule agonists of the androgen receptor (AR) signaling pathway (AID 743036; active means well fitted activation curve with a large enough effect in the signal ratio in the repeat runs, with a control signal flat, not every such curve was filed as active; the % refers to the signal ratio). In short, it runs like this: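 Fluorescence from a beta-lactamase FRET substrate served as read-out in AR-UAS-bla GripTite HEK293 cells. Cells were treated with DMSO-dissolved compounds for 16 h at 37C, then with LiveBLAzer B/G substrate for 2 h at room temperature.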

The target is the same in assay [13]. Briefly: qHTS assay to identify small molecule agonists of the androgen receptor (AR) signaling pathway using the MDA cell line (AID 743040; further: nearly all actives have a fitted effect of over 20% in size). A digest of the protocol: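 MDA-kb2 breast carcinoma cells stably carrying an MMTV-driven luciferase reporter (AR- and GR-responsive) were seeded and held 5 h at 37C, 0% CO2, then exposed to compounds in DMSO for 16 h. Luminescence was read 30 min after ONE-Glo addition.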

Assay [14] is described as follows: qHTS assay to identify small molecule antagonists of the androgen receptor (AR) signaling pathway using the MDA cell line - cell viability counter screen (AID 743041; further: nearly all actives have a fitted effect of over 45% in size; further: potency means the concentration at half of the fitted maximal effect). A digest of the protocol: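 MDA-kb2 AR-luc human breast carcinoma cells (MMTV-luciferase, AR/GR responsive) were treated with compounds plus R1881 agonist for 16 h at 37 °C. Viability was read as CellTiter-Fluor fluorescence in the same wells as the reporter assay.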

In assay [15] the target is Androgen receptor (Homo sapiens) (UniProt P10275). Briefly: qHTS assay to identify small molecule antagonists of the androgen receptor (AR) signaling pathway using the MDA cell line (AID 743042; further: nearly all actives have a fitted effect of over 55% in size; further: potency means the concentration at half of the fitted maximal effect). In short, it runs like this: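 MDA-kb2 cells (human breast carcinoma, stably carrying an MMTV-luciferase reporter responsive to AR and GR) were plated at 3,000 cells/well and preincubated 5 hr at 37C, then given compound plus R1881 agonist for 16 h. ONE-Glo luminescence was read.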

Assay [16] can be described thus: qHTS assay for identifying genotoxic compounds that show differential cytotoxicity against isogenic chicken DT40 cell lines with known DNA damage response pathways - Rev3 mutant cell line (AID 743014). Further: nearly all actives have a fitted effect of over 55% in size. Further: potency means the concentration at half of the fitted maximal effect.
The nature of assay [17]: qHTS assay to identify small molecule antagonists of the androgen receptor (AR) signaling pathway - cell viability counter screen (AID 743033; further: nearly all actives have a fitted effect of over 45% in size; further: potency means the concentration at half of the fitted maximal effect).
Tags describe the fitted curve by direction and shape or compound fluorescence and quenching.

Sequence of Androgen receptor (Homo sapiens) (P10275 whole entry, looked up): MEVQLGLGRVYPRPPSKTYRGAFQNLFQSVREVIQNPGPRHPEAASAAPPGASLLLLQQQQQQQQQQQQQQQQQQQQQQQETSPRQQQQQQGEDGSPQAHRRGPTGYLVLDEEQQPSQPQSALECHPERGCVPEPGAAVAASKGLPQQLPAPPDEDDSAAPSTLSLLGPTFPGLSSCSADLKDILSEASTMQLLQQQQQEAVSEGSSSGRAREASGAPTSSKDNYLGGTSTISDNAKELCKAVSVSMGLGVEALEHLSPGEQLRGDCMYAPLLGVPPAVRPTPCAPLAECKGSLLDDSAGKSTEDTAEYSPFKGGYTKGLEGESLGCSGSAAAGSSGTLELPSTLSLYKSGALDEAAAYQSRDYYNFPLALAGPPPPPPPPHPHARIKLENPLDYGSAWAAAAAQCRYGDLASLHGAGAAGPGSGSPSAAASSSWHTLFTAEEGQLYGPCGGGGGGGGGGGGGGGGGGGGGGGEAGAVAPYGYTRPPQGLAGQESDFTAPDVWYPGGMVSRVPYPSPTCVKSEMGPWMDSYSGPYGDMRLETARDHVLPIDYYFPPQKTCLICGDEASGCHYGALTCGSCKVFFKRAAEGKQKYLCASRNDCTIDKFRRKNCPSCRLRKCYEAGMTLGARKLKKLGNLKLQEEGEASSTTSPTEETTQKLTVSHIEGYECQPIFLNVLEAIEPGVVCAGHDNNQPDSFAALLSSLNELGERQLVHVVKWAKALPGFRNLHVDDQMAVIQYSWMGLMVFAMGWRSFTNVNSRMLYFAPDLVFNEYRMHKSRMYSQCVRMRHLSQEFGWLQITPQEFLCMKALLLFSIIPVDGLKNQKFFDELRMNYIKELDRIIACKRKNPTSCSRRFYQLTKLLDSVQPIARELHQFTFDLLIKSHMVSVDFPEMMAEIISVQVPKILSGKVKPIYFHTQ

Turning to `COc1ccc2c(c1OC)C(=O)O[C@@H]2[C@H]1c2cc3c(cc2CCN1C)OCO3`, the call in [1], in assay [3], in [4], in assay [5], in [12] and in assay [13] was inactive. For the same molecule, the Potency result in assay [2], in [6], in [7], in [8], in [9] and in [10] was “inactive” in each case. For the same molecule, the Potency result in assay [11], in [14] and in assay [15] was “inactive” in each case.
With `ClC1=C(Cl)[C@]2(Cl)[C@H]3[C@H]([C@@H]4C=C[C@H]3C4)[C@@]1(Cl)C2(Cl)Cl`, the molecule was called inactive in assay [1], in [3], in [4] and in assay [5]. Also, the Potency entry in assay [2], in assay [6], in [7], in assay [8], in assay [9] and in [16] was “inactive” throughout. The Potency entry in assay [17] and in assay [14] was “inactive” in each case.
In the case of `COC(=O)N(OC)c1ccccc1COc1ccn(-c2ccc(Cl)cc2)n1`, the molecule was classed as inactive in assay [1], in assay [3], in assay [4] and in [5]. For the same molecule, the Potency entry in assay [2], in assay [6], in [7] and in assay [8] was “inactive” throughout. In addition, the Potency in assay [9] is 193 nM (active); in assay [16] it was 243 nM (active); in assay [10], 217 nM (active); in [17], 871 nM (active); in assay [14], 1720 nM (active).
In the case of `N#CC(C#N)=NNc1cccc(Cl)c1`, the call in assay [1], in [3], in assay [4], in assay [5] and in assay [13] was inactive. The Potency entry in assay [2], in assay [6], in assay [7] and in [8] was “inactive” throughout. For the same molecule, the Potency in [9] was 2730 nM (active); in assay [16] it was 2730 nM (active); in assay [17] it was 2450 nM (active); in assay [14], 4860 nM (active); in assay [15], 1930 nM (active).
With `[F][Sn]([c]1ccccc1)([c]1ccccc1)[c]1ccccc1`, the outcome in assay [1], in assay [3], in assay [4] and in assay [5] was inactive. For the same molecule, the Potency result in assay [2], in assay [6], in assay [7] and in [8] was “inactive” each time. In addition, the Potency is 243 nM (active) in assay [9], 433 nM (active) in assay [16], 306 nM (active) in assay [10] and 3860 nM (active) in assay [14].
As to `O=[N+]([O-])[O-].[Tl+]`, the molecule was classed as inactive in [1], in [3], in assay [4] and in [5]. Besides, the Potency entry in assay [2], in [6], in [7], in assay [8] and in assay [14] was “inactive” in each case. The Potency in assay [9] was 1550 nM (active); in assay [16], 1090 nM (active).
As for `CN1CCc2cc(Cl)c(O)cc2[C@H]2c3ccccc3CC[C@@H]21`, the result in assay [1], in [3], in assay [4] and in assay [5] was inactive. In addition, the Potency result in assay [2], in assay [6], in [7], in assay [8], in assay [17] and in [14] was “inactive” throughout.
Regarding `CCCN`, the result in assay [1], in assay [3], in assay [4] and in [5] was inactive. Besides, the Potency result in [2], in [6], in assay [7], in assay [8], in [9] and in assay [16] was “inactive” each time. In addition, the Potency entry in [10] and in assay [17] was “inactive” each time.
For `N#Cc1ccc(N(CC(N)=O)CC(F)(F)F)cc1C(F)(F)F`, the call in [1], in assay [3], in assay [4] and in [5] was inactive. The Potency result in assay [2], in assay [6], in assay [7], in [8], in [16] and in assay [17] was “inactive” throughout.
`CC1CCCC1`: the Potency result in [9], in assay [16] and in assay [17] was “inactive” each time.
As to `CO/N=C(\C(=O)OC)c1ccccc1CO/N=C(\C)c1cccc(C(F)(F)F)c1`, the outcome in [1], in assay [3], in [4] and in assay [5] was inactive. Further, the Potency entry in assay [2], in assay [6], in assay [7] and in assay [8] was “inactive” each time. Further, the Potency in assay [9] is 344 nM (active); in assay [16], 273 nM (active); in assay [10], 273 nM (active); in assay [14], 5450 nM (active).
`ClSC(Cl)(Cl)Cl`: the molecule was classed as inactive in assay [1], in [3], in assay [4] and in assay [5]. For the same molecule, the Potency result in assay [2], in [6], in [7], in assay [8], in assay [9] and in assay [16] was “inactive” in each case. Besides, the Potency entry in [10], in assay [17] and in assay [14] was “inactive” throughout.
In the case of `CC(C)=CC1C(C(=O)OC(C#N)c2cccc(Oc3ccccc3)c2)C1(C)C` (centres undefined), the result in assay [1], in assay [3], in assay [4], in [5], in assay [12] and in [13] was inactive. Moreover, the Potency result in assay [2], in assay [6], in assay [7], in assay [8], in assay [9] and in [16] was “inactive” throughout. Moreover, the Potency entry in assay [10], in assay [17], in assay [11] and in [15] was “inactive” each time.
Take `C=CCBr`: the molecule was called inactive in assay [1], in assay [3], in assay [4] and in [5]. The Potency result in assay [2], in assay [6], in assay [7], in [8], in [9] and in assay [16] was “inactive” in each case. In addition, the Potency result in assay [10], in assay [17] and in assay [14] was “inactive” each time.
Consider `O=C(N[C@H]1N=C(c2ccccc2F)c2cccc3c2N(CC3)C1=O)c1cc2ccccc2[nH]1`, for which the result in [1], in [3], in [4] and in assay [5] was inactive. Besides, the Potency result in assay [2], in assay [6], in assay [7], in assay [8], in assay [16] and in assay [14] was “inactive” in each case. Further, the Potency in assay [10] was 29800 nM (active).
Consider `CN=C=O`, for which the molecule was called inactive in assay [1], in assay [3], in assay [4] and in [5]. Further, the Potency entry in [2], in [6], in [7], in [8], in [9] and in assay [16] was “inactive” throughout. For the same molecule, the Potency entry in [10] and in assay [14] was “inactive” each time.
Turning to `Nc1nc(N)c(N)c(N)n1`, the molecule was classed as inactive in [4] and in assay [5]. Further, the Potency in assay [7] was 28200 nM [fluorescent] (active). The Potency result in assay [9], in [16], in [10], in [17] and in assay [14] was “inactive” in each case.
Turning to `O=S(=O)(NS(=O)(=O)C(F)(F)F)C(F)(F)F`, the molecule was classed as inactive in [1], in assay [3], in assay [4] and in [5]. In addition, the Potency result in assay [2], in assay [6], in assay [7], in assay [8], in assay [9] and in [16] was “inactive” in each case. In addition, the Potency result in assay [17] and in assay [14] was “inactive” each time.
